Experimental findings from PubChem BioAssay are described below.

Each structure is given as a SMILES string. Results filed as inconclusive are left out. Calls of active or inactive are those of the source.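 The calls were made as follows, unless noted: active = percent response above 42, roughly 3 SD of non-fluorescent test compounds; inactive = the rest.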

A short description of test [1]: rapamycin-like changes in RPL19A-GFP expression – cell-based, S. cerevisiae, multiplex flow cytometry, primary screen (AID 1862; in the data active = percent of DMSO control GFP below about 86%;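 also: lower values mimic rapamycin by blocking the RPL19A rise seen in DMSO cells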). As to conditions: S. cerevisiae RPL19A-GFP strain, flow cytometry fluorescence, 3 h; at 10 µM; stronger effect = lower value. For orientation: In flow cytometry, cells or beads pass a laser one at a time.
A short description of test [2]: TOR pathway GLN3 branch reporter MEP2-GFP changes – S. cerevisiae, multiplex flow cytometry, primary screen (AID 1867;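 active = GFP response, as percent of the DMSO control, above the screen-wide mean plus 3 SD, about 139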;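 also: median GFP channel fluorescence of barcode-gated MEP2-GFP cells measured by flow cytometry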). As to conditions: S. cerevisiae MEP2-GFP strain, 3 h, at 10 µM, stronger effect = higher value, 100% means same as DMSO wells.
Test [3] in a line: TOR pathway RTG branch CIT2 reporter changes – S. cerevisiae, GFP fusion, multiplex flow cytometry, primary screen (AID 1870;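 active = percent response above a set limit, the screen-wide mean plus 3 SD, cut at about 130% in these data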;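 also: barcoded CIT2-GFP strain pooled with four other GFP strains with rapamycin as positive control; median GFP fluorescence per well over plate mean of DMSO wells so 100% = DMSO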). As to conditions: S. cerevisiae CIT2-GFP expression, 3 h, at 10 µM, stronger effect = higher value.
Test [4] can be described thus: TOR pathway LAP4-GFP level changes – S. cerevisiae, multiplex flow cytometry, primary screen (AID 1873;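 active = GFP signal, as percent of the solvent control, above the screen mean plus 3 SD, about 149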). As to conditions: S. cerevisiae LAP4-GFP expression, 3 h, at 10 µM, stronger effect = higher value.
Test [5] is described as follows: yeast AGP1-GFP level changes, GLN3 branch – cell-based, multiplex flow cytometry, S. cerevisiae, primary screen (AID 1887;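 active = GFP signal above the screen-wide mean plus 3 SD, that is over about 124.5% of the solvent control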;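 also: AGP1-GFP fusion strain of S. cerevisiae within a five-strain barcoded multiplex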). Particulars: 3 h, at 10 µM, stronger effect = higher value.
Test [6] can be described thus: reduced mouse 2C T cell binding to pMHC/ICAM-1 vesicles – MLPCN validation set, flow cytometry, LFA-1/ICAM-1 modulator project, pilot screen (AID 2523;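 active = response below a set limit, under 55% cells CD8-positive and vesicle-bound, and CD8 cells' 90th-percentile brightness under 279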;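 as to vesicle binding response: mean PE anti-B7-1 fluorescence of CD8+ cells relative to row control; 100% = QL9-loaded vesicles with DMSO vehicle in the same plate row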). Particulars: 2C mouse CD8+ T cells, at 7 µM, stronger effect = lower value; double positive events: measured here: CD8+/vesicle+ event percentage.
In test [7] the target is Integrin beta-1 (Homo sapiens) + Integrin alpha-4 (Homo sapiens) (UniProt P13612+P05556). Put plainly: alpha4beta1 integrin LIBS antibody binding reduction – U937 cells, HUTS-21 mAb, flow cytometry, validation set, VLA-4 allosteric modulator project, pilot screen (AID 2674;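 active = inhibition above 50%, about 3 SD of the validation set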;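 also: antibody binding induced by the VLA-4 ligand LDV present at three times its Kd; 0% = LDV ligand with antibody and no compound and 100% = antibody without LDV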). As to conditions: HUTS-21 LIBS mAb binding, at 6.7 µM, stronger effect = higher value, binding induced by LDV ligand.
Chain of Integrin beta-1 (Homo sapiens) + Integrin alpha-4 (Homo sapiens) (P05556 whole entry, looked up): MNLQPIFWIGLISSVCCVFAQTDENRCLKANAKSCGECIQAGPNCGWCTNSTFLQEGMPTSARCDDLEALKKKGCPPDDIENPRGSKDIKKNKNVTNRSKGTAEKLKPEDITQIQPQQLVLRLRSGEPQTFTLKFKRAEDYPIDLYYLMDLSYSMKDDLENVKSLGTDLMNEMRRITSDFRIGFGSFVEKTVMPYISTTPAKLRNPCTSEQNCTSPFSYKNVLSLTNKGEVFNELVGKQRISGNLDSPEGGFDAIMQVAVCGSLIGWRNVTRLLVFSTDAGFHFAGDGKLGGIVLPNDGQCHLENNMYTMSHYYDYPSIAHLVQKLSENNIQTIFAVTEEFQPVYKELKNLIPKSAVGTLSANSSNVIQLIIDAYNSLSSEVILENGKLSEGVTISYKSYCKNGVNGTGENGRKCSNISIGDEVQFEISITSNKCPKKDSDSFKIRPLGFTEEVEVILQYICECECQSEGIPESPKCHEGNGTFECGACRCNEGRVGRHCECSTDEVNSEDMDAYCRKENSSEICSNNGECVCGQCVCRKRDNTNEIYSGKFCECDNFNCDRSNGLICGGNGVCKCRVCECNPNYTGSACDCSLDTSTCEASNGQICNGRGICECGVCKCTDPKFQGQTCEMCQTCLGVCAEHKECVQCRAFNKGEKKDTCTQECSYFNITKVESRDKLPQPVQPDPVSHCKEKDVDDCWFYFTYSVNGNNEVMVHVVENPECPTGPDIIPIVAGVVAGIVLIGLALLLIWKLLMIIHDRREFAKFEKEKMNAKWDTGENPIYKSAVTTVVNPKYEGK
Chain of Integrin beta-1 (Homo sapiens) + Integrin alpha-4 (Homo sapiens) (P13612 whole entry, looked up): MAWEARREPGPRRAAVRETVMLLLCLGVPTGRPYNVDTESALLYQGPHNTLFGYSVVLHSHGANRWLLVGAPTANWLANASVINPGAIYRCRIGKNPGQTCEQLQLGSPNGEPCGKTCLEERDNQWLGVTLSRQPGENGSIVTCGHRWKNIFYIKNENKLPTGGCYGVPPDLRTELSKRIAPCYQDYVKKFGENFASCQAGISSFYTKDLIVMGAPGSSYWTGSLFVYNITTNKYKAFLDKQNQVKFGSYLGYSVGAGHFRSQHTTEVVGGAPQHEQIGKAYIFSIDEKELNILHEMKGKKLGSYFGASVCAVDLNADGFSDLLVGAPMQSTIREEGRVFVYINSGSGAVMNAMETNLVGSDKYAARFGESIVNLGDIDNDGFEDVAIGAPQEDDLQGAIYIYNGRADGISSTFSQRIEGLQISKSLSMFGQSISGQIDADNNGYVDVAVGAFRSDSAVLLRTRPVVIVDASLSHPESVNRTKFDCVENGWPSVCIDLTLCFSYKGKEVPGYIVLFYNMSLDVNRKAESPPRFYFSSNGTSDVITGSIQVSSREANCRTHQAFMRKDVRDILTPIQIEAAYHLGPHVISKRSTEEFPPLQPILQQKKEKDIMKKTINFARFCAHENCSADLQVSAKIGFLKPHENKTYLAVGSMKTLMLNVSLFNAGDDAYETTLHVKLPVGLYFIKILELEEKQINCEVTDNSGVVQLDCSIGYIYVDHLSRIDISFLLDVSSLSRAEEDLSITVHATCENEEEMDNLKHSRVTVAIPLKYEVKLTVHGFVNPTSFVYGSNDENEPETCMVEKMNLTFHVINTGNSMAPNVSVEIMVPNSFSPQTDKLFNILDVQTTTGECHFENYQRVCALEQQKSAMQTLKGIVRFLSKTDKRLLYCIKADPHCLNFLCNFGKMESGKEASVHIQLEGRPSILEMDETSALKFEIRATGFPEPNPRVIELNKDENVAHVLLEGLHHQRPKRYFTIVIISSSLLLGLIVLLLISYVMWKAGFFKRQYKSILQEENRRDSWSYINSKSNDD

Test [8] is described as follows: calorie-restriction mimetic ROS inhibitors, yeast – validation compound set, pilot screen (AID 2706;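 active = superoxide response below 65% of plate, a cut near 3 SD across the whole screen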;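 also: yeast exposed to compound for one week at 30 degrees C before staining; 100% = mean of all compound wells on the same plate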). As to conditions: S. cerevisiae aging, superoxide DHE fluorescence; at 10 µM; stronger effect = lower value.
Test [9] addresses Beta-adrenergic receptor kinase 1 (Homo sapiens) (UniProt P25098). Nature of the test: GRK2 binders displacing RNA aptamer, biochemical, validation, human GRK2, bead flow cytometry (AID 488806;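 active = aptamer binding inhibition above 30%, about 3 SD of noise from non-fluorescent compounds; inactive = inhibition at or below 30%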). Particulars: bead-bound GRK2, FAM-aptamer displacement, at 10 µM, stronger effect = higher value.
Test [10] has as its target Beta-2 adrenergic receptor (Homo sapiens) (UniProt P07550). Nature of the test: agonist-induced loss of surface beta2AR – cell-based, FAP fluorogen, flow cytometry, validation set, pilot screen (AID 504459).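 Also: agonist-driven loss of surface beta2AR via internalization measured by FAP dye flow cytometry.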 Particulars: Am2.2-beta2AR cells, at 10 µM, stronger effect = higher value.
In test [11] the target is AP-2 complex subunit beta (Homo sapiens) (UniProt P63010). Put plainly: beta-arrestin/AP2 interaction blockers – biochemical, validation set, GST-AP2 beads, flow cytometry, pilot screen (AID 504541;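 active = inhibition above 54%, about 3 SD of non-fluorescent compounds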;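 also: AP2 carries R879A mutation and is captured from E. coli lysate; bead-bound FITC arrestin peptide fluorescence measuring arrestin peptide binding to AP2; 0% = DMSO wells and 100% = excess unlabeled arrestin peptide control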). As to conditions: FITC arrestin peptide, at 10 µM, stronger effect = higher value, AP2 beta2 appendage fragment, R879A mutant.
Chain of AP-2 complex subunit beta (Homo sapiens) (P63010 whole entry, looked up, the tested form may be a part, one chain of several): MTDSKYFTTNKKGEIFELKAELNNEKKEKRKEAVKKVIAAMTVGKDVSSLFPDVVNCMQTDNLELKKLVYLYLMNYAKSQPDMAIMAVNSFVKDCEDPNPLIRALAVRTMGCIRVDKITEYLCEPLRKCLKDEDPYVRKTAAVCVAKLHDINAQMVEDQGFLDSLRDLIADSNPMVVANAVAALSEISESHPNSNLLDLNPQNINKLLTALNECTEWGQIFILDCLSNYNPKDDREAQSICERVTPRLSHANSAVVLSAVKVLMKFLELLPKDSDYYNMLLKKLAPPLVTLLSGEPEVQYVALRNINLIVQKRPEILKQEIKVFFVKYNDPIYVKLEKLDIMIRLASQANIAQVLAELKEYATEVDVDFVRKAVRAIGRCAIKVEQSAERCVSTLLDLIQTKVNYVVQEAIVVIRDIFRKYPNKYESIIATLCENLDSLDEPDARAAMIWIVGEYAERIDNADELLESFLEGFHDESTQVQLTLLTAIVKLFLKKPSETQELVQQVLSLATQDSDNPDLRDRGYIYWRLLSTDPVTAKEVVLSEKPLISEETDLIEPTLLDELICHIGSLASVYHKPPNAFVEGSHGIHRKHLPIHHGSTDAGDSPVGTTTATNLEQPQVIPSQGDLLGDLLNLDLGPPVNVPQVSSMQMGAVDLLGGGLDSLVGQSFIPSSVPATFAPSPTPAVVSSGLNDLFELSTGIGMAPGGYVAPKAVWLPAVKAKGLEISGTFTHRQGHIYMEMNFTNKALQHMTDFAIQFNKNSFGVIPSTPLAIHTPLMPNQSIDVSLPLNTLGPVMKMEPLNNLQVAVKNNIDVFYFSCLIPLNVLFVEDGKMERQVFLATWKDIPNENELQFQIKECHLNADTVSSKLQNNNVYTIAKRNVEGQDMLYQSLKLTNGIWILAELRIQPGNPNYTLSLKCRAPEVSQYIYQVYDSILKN
The nature of test [12]: cytosolic pH regulators acting via V-ATPase – S. cerevisiae, pHLuorin, HTS validation (AID 504600; in the data active = response above about 15%;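 also: plate controls were DMSO for no effect and reference compound for full effect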). As to conditions: V-ATPase proton transport, at 10 µM, stronger effect = higher value.
Test [13] relates to anti-desmoglein-3 scFv antibody binding to human DSG3. Nature of the test: blockers of pathogenic pemphigus antibody–desmoglein-3 binding – biochemical, validation compound set, bead-based, flow cytometry, pilot screen (AID 588368;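 active = binding below the plate cutoff, the plate median minus 3 SD, with a reading above zero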;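 also: signal is the median channel fluorescence of bead-bound GFP antibody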). As to conditions: Protein G beads, DSG3-Fc, scFv-GFP binding, at 10 µM, stronger effect = lower value.
Test [14] in a line: Nile Red efflux blockade in pump-expressing yeast – validation compound set, multiplex, phenotypic, pilot screen (AID 588506;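 active = efflux inhibition above 0.42, the validation set average plus 4 SD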;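 also: Nile Red retained in cells so higher fluorescence means more efflux inhibition; 0 = negative control wells and 1 = enniatin B 25 µM full block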). Particulars: S. cerevisiae pump-expressing triplex, Nile Red efflux flow cytometry; at 10 µM; stronger effect = higher value; the pumps come from Candida albicans.
The target in test [15] is ATP-binding cassette sub-family B member 6 (Homo sapiens) (UniProt Q9NP58). Nature of the test: blockers of ABCB6-driven porphyrin uptake – K562-ABCB6 cells, flow cytometry, validation set, pilot screen (AID 588550;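 active = inhibition above the screen-wide mean plus 3 SD, about 51%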;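 also: 0% = DMSO wells and 100% = benzethonium chloride 70 µM positive control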). As to conditions: K562-ABCB6 porphyrin accumulation, 1 h, at 10 µM, stronger effect = higher value.
Chain of ATP-binding cassette sub-family B member 6 (Homo sapiens) (Q9NP58 whole entry, looked up): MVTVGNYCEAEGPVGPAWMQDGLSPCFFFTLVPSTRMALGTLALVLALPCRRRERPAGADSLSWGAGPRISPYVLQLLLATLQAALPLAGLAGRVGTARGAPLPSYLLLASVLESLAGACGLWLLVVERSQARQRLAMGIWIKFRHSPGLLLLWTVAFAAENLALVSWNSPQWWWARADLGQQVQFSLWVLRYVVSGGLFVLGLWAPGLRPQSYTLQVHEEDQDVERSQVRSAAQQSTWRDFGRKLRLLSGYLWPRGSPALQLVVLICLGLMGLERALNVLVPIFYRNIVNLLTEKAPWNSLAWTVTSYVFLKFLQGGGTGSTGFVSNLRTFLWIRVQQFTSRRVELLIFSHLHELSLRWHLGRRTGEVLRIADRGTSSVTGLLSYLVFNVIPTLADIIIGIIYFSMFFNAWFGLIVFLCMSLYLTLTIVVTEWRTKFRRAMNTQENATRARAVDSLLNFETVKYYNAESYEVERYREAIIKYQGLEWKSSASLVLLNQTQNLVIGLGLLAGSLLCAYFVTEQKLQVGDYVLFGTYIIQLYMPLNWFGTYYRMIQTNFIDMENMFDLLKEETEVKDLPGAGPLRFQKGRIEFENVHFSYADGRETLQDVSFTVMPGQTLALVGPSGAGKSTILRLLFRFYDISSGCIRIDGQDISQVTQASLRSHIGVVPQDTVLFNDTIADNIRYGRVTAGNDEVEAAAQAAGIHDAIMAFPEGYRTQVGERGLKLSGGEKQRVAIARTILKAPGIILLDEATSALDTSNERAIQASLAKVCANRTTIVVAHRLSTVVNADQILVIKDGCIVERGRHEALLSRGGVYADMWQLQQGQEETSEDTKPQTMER
Test [16] in a line: AML differentiation inducers, ER-HoxA9 marrow cells – cell-based, GFP/MAC1 double positive, flow cytometry, validation set, primary screen (AID 588685;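 active = differentiation response of at least 50%, scaled between solvent and reference control, from cells with both markers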;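 also: compound exposure lasts four days before antibody staining and flow analysis; 0% = DMSO wells and 100% = 5 µM fulvestrant positive control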). As to conditions: stronger effect = higher value, normalized: vehicle 0, fulvestrant 100.

Chain of Beta-adrenergic receptor kinase 1 (Homo sapiens) (P25098 whole entry, looked up): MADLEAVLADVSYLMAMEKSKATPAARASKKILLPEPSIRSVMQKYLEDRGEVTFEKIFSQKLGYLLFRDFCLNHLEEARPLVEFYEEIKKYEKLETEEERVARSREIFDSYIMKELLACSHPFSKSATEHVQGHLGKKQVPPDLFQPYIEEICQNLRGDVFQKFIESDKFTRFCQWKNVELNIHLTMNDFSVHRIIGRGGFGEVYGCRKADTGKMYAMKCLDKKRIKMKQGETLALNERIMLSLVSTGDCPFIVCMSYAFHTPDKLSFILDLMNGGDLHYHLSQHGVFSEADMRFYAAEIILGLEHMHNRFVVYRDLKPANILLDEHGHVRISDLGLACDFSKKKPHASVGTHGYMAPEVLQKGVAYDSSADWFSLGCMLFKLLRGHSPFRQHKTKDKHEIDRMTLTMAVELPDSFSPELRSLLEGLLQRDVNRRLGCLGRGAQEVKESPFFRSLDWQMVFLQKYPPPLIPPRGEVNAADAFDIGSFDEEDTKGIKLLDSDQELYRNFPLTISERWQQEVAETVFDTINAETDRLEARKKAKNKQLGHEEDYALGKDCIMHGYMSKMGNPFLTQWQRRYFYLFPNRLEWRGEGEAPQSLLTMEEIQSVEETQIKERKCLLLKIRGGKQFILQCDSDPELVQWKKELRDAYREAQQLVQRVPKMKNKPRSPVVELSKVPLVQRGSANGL
Chain of Beta-2 adrenergic receptor (Homo sapiens) (P07550 whole entry, looked up): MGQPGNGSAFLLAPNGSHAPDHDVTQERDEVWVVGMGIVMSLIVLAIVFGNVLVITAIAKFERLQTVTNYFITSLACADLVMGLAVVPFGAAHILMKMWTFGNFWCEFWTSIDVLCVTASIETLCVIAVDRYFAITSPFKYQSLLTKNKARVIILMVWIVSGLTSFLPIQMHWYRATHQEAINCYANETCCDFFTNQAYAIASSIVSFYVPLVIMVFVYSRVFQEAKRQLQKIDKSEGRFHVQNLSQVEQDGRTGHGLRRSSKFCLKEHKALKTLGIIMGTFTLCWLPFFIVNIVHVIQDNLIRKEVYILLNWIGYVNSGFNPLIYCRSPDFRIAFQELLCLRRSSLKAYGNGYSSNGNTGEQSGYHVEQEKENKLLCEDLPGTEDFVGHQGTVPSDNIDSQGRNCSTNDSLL

On to `COc1ccc(/C=C/C(=O)c2cc3cccc(OC)c3oc2=O)cc1`, for which the percent of DMSO control GFP in test [1] is 103% (inactive). Moreover, the GFP response vs DMSO in [2] and in [4] was 106% (inactive) in each case. Besides, the percent response of DMSO control in [3] was 103% (inactive). Besides, the GFP response, % of DMSO in [5] is 95.7% (inactive). The same compound yielded a double positive events in test [6] of 57.4%. The vesicle binding response in test [6] is 172% (inactive). For the same compound, the inhibition (usually the drop in the measured response relative to a control, in per cent) in test [7] was -11.8% (inactive); in test [11], 4.15% (inactive); in test [15], -11% (inactive). The superoxide response (% of plate) in [8] is 107% (inactive). Also, the aptamer binding inhibition in test [9] was 0% (inactive). Also, the response in [10] was 7.46% (inactive); in test [12] it was 1.33% (inactive). The binding (% of control) in [13] is 96% (inactive). Also, the efflux inhibition (fraction of control) in [14] was 0.03 (inactive). Moreover, in [16], the differentiation response was 2.74% (inactive).
In the case of `O=C(N/N=C\c1cc([N+](=O)[O-])ccc1N1CCOCC1)c1ccccn1`, the percent of DMSO control GFP in test [1] was 107% (inactive). Further, the GFP response vs DMSO in test [2] was 102% (inactive); in test [4], 100% (inactive). In test [3], the percent response of DMSO control was 107% (inactive). Moreover, the GFP response, % of DMSO in test [5] was 103% (inactive). In test [6], this compound gave a double positive events of 59.8%. For the same compound, in test [6], the vesicle binding response is 142% (inactive). In addition, the inhibition in test [7] is -7.79% (inactive); in test [11], 1.39% (inactive); in test [15], -1% (inactive). Further, the superoxide response (% of plate) in test [8] is 104% (inactive). The aptamer binding inhibition in test [9] was -2% (inactive). The figures for the response in test [10] and in [12] were -1.25% (inactive) and 4.27% (inactive), respectively. The binding (% of control) in test [13] is 102% (inactive). The efflux inhibition (fraction of control) in [14] is 0.35 (inactive). In addition, in test [16], the differentiation response was -11.9% (inactive).
With `CCCCC[C@H](O)/C=C/C1=C(CCCCCCC(=O)O)C(=O)CC1`, the percent of DMSO control GFP in test [1] is 105% (inactive). Further, the results for the GFP response vs DMSO in test [2] and in test [4] were 106% (inactive) and 95.9% (inactive), respectively. In addition, in test [3], the percent response of DMSO control is 101% (inactive). In addition, in test [5], the GFP response, % of DMSO was 103% (inactive). In [6], the double positive events came out at 56.3%. Besides, in test [6], the vesicle binding response is 98.4% (inactive). The inhibition was -9.13% (inactive) in test [7], 1.77% (inactive) in [11] and 3% (inactive) in test [15]. Also, the superoxide response (% of plate) in test [8] is 99.9% (inactive). The aptamer binding inhibition in test [9] was 4% (inactive). In addition, the response in [10] is 2.65% (inactive); in test [12], 31% (active). In test [13], the binding (% of control) was 101% (inactive). For the same compound, in [14], the efflux inhibition (fraction of control) was 0.125 (inactive). For the same compound, in test [16], the differentiation response was -8.96% (inactive).
For `Cc1[nH]c2ccccc2c1/C=C/c1nc2ccccc2c(=O)n1CCO`, the percent of DMSO control GFP in test [1] was 102% (inactive). Moreover, the GFP response vs DMSO in test [2] is 106% (inactive); in test [4], 110% (inactive). For the same compound, the percent response of DMSO control in test [3] is 97.7% (inactive). Moreover, the GFP response, % of DMSO in test [5] is 100% (inactive). The same compound registered a double positive events in test [6] of 59%. Further, in test [6], the vesicle binding response is 200% (inactive). Also, the inhibition in test [7] is -15.4% (inactive); in [11], 12.7% (inactive); in test [15], 4% (inactive). In addition, the superoxide response (% of plate) in [8] was 89.8% (inactive). The aptamer binding inhibition in [9] is 7% (inactive). The values for the response in test [10] and in test [12] were 20.6% (inactive) and -3.06% (inactive), respectively. The binding (% of control) in [13] was 106% (inactive). In [14], the efflux inhibition (fraction of control) was 0.33 (inactive). In addition, in [16], the differentiation response was 0.8% (inactive).
